Screens as filed in PubChem.
Hits are enriched below; roughly 3.7% of the tested compounds scored in any of these assays.
BoNT-F LC inh = BoNT/F light chain protease inhibitors, primary screen, biochemical, flow cytometry, MLPCN library | Botulinum neurotoxin type F light chain protease (Clostridium botulinum) | Multiplex microsphere protease cleavage assay | inhibition, % at 10 µM | 0.22% of 360,000 active; in the data active means inhibition above about 35%, passing the limit was not always enough; inconclusive means no clear call, values can overlap the other calls
Anthrax LF inh2 = Bacillus anthracis LF protease inhibitors, primary screen, biochemical, multiplex microsphere, MLPCN library | Lethal factor (Bacillus anthracis), P15917 | multiplex microsphere protease cleavage assay | inhibition, % at 10 µM | 0.12% of 360,000 active
MazEF act = activators of E. coli MazEF toxin-antitoxin RNase, primary screen, biochemical, fluorescence, uHTS | Endoribonuclease toxin MazF (Escherichia coli (strain K12)), P0AE70 | FAM/BHQ RNA-DNA oligo cleavage fluorescence, 5 h | activation, % at 20 µM | 0.32% of 350,000 active; in the data active means activation above about 50%
Target sequence (P0AE70 whole entry, looked up): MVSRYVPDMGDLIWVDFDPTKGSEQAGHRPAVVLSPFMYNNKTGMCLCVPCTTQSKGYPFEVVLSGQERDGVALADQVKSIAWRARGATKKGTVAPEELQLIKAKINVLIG
BoNT-A LC inh2 = BoNT/A light chain protease inhibitors, primary screen, biochemical, flow cytometry, MLPCN library. multiplex microsphere protease substrate cleavage. inhibition, % at 10 µM. 0.17% of 360,000 active. AID 588499, 2011
Autofluor counter = compound fluorescence in toxin protease inhibitor counterscreen. AID 624483. 3.1% of 360,000 active. compound autofluorescence counterscreen, microsphere flow cytometry; stronger effect = higher value. fluorescence intensity (concentration not given with the values); in the data active means fluorescence intensity above about 16000; inconclusive means no clear call, values can overlap the other calls
Hits are given with their value; n = inactive; u = inconclusive; x = not tested or not shown. Unless noted, no stated cut-off is given here; in the data, active means inhibition above about 30%; inconclusive means no clear call, values can overlap the other calls; inactive means below that.

SMILES	BoNT-F LC inh	Anthrax LF inh2	MazEF act	BoNT-A LC inh2	Autofluor counter
Cc1ccc(C(C(=O)NC2CCCC2)N(C(=O)c2csnn2)c2ccccc2)o1 (configuration not stated)	n	n	n	n	n
Cc1ccc2nc(N3CCN(S(=O)(=O)c4ccc5c(c4)OCCO5)CC3)c(C#N)cc2c1	n	n	n	n	n
CCc1cc2cc3c(cc2nc1SCC(=O)Nc1nccs1)OCO3	n	n	56	n	n
Cc1ccccc1NC(=S)N(C)C1(c2ccccc2Cl)CCCCC1=O (configuration not stated)	n	n	n	n	23061
O=C(NCc1ccc(F)cc1)N[C@@H](Cc1ccccc1)C(=O)O	n	n	n	n	22456
Cc1ccc(-c2nc(CSCC(=O)NCCN3CCN(Cc4ccccc4)CC3)c(C)o2)cc1	n	n	n	n	17085
CC(=O)NC(Cc1ccccc1)C(=O)NC1CCN(C(=O)c2cnccn2)CC1 (configuration not stated)	n	n	n	u	16732
CCOC(=O)CC1NC(=O)c2ccccc21 (configuration not stated)	n	n	n	n	n
Fc1ccc(CSc2nncn2NCc2ccc3c(c2)OCO3)cc1	n	n	n	n	n
O=c1[nH]nc(CNc2ccc(C(F)(F)F)cc2)c2ccccc12	n	n	n	n	n
CC1(C)Cc2nc3nc(SCC(=O)NCCc4ccccc4)n(-c4ccccc4)c(=O)c3cc2CO1	n	n	n	n	16362
CC1CCCN(Cc2c(O)ccc3c4c(c(=O)oc23)CCCC4)C1 (configuration not stated)	n	n	n	n	n
CCCOc1ccc(C(=O)c2nc3c(n2O)CCCC3)cc1	n	n	n	n	22563
CCN1C(=O)/C(=C/N(C)C)c2ccccc21	n	n	n	n	16312
Cc1cc(Nc2c(C)n(C)n(-c3ccccc3)c2=O)n2c(nc3ccccc32)c1C#N	n	n	n	n	n
COc1cc(NC(=O)NS(=O)(=O)c2ccc(C)cc2)cc(OC)c1	n	n	n	u	20395
COc1ccc(N/C(N)=N/c2nc(CSc3ccc(Cl)cc3)cc(=O)[nH]2)cc1	n	n	n	n	n
CCc1cc2c(SCC(=O)c3ccccc3)ncnc2s1	n	n	n	n	n
Cc1cc(C)n(-c2ccc(C(=O)N3CCN(S(=O)(=O)c4ccc(OC(F)(F)F)cc4)CC3)cc2)n1	n	n	n	n	n
Cc1ccc(CN2C(=O)c3ccccc3C2c2nnnn2-c2c(C)cccc2C)cc1 (configuration not stated)	n	n	x	n	n
CCc1cc(/C(Cc2ccccn2)=N\O)c(O)cc1O	n	n	n	u	18010
O=C(Nc1cc(Cl)ccc1-n1cncn1)c1ccc([N+](=O)[O-])o1	n	n	n	n	n
Cc1cc(Br)ccc1NC(=O)CNC(=O)Cc1ccc(S(=O)(=O)N2CCOCC2)s1	n	n	n	n	n
Cc1ccc(N2C(=O)NC(=O)C3(Cc4ccccc4N4CCN(c5ccccc5)CC43)C2=O)cc1 (configuration not stated)	n	n	n	n	19868
CS(=O)(=O)c1ccc(N2CCOCC2)c(S(C)(=O)=O)c1	n	n	n	n	20225
SMILES	BoNT-F LC inh	Anthrax LF inh2	MazEF act	BoNT-A LC inh2	Autofluor counter
COc1cc(NC(=O)Nc2cccc(C(C)=O)c2)cc(OC)c1OC	n	n	n	n	21687
CCCCN1CCC(C#N)(Nc2ccccc2)CC1	n	n	n	n	24452
CCC(=O)Nc1ccccc1C(=O)OCc1ccc(C(=O)c2ccccc2)cc1	n	n	n	n	20219
Cc1ccccc1Oc1ncnc2sccc12	n	n	n	n	18377
Cc1ccc(C(C(=O)NC2CCCCC2)N(C(=O)c2csnn2)C2CCCC2)o1 (configuration not stated)	n	n	n	n	22165
Cc1sc2ncnc(N/N=C/c3cccc(O)c3)c2c1C	n	n	n	n	n
